Only some compounds are listed: those with a hit (about 12% of all), similar ones and a draw of the others.
SARS PLpro yeast = SARS-CoV PLP inhibition in yeast. S. cerevisiae expressing SARS-CoV PLpro, growth rescue. hit rate 0.19% among 330,000. Potency, µM (series often up to 32.9 µM), for the others: top-dose activity, positive = growth rescue, most hits filed as activators; calls by dose curve; note: 0% is about no effect; nearly all actives have a fitted effect of over 55% in size
Sm TGR block = S. mansoni TGR enzyme inhibition; purified TGR, DTNB reduction, TNB absorbance 405 nm; hit rate 3% among 360,000; Q962Y6; Potency, µM (doses to about 114 µM), without a hit: at the top dose activity change, negative = inhibition, usual class: inhibitors; AID 485364; note: % is set by controls: 0 for no effect and ±100 for the full control effect; nearly all actives have a fitted effect of over 60% in size
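Kinetic colorimetric format: TGR-catalysed, NADPH-driven DTNB reduction monitored via TNB absorbance. Enzyme dispensed at 20 nM; compound exposure 15 min at room temperature before reaction start.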
AmpC inh no detg = AmpC beta-lactamase inhibition without detergent | AmpC nitrocefin hydrolysis, absorbance 480 nm, 0.0001% Triton | hit rate 0.52% among 330,000 | P00811 | Potency, µM (doses to about 57.1 µM), for inactives: top-dose activity change, negative = inhibition, usual class: inhibitors | AID 485341;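 note: plate controls were no compound for no effect and no enzyme for full effect; nearly all actives have a fitted effect of over 20% in size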
Target sequence (P00811 whole entry, looked up): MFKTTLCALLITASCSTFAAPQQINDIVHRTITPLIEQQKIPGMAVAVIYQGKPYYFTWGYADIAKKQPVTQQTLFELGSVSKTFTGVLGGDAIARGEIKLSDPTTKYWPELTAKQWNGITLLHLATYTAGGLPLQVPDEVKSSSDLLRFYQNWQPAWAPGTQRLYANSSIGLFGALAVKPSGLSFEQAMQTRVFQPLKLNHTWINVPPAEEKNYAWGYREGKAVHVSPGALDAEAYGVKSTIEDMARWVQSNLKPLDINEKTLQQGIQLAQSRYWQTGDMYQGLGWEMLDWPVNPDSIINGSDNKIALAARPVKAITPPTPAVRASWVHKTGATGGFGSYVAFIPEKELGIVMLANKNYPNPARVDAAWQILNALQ
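20 mM phosphate pH 7.0 + 0.01% (detergent screen) or 0.0001% Triton X-100; 5.3 nM AmpC reagent; cpd preinc 15 min RT; nitrocefin (800 uM stock) to start; A480 q20 s × 4 min; Activity was normalised to no-enzyme and no-compound control wells.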
Pf growth 96h = inhibits malaria parasite growth, 96 h. AID 504834. hit rate 6.9% among 320,000. Potency, µM (top dose mostly 28.7 µM), for inactives: at the top dose activity change, negative = inhibition, usual class: inhibitors. P. falciparum luciferase reporter growth, 96 h; note: % is set by controls: 0 for no effect and ±100 for the full control effect
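Parasite growth measured via integrated firefly luciferase reporter in P. falciparum. Infected erythrocytes at 2% hematocrit, 0.05% parasitemia final were treated 96 hours at 37 C under 5% CO2, and luminescence was read.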
AmpC detergent = AmpC beta-lactamase inhibition with detergent present; AID 485294; AmpC hydrolysis of nitrocefin, absorbance 480 nm, 0.01% Triton; P00811; Potency, µM (highest dose often 114 µM), for the others: at the highest dose activity change, negative = inhibition, actives largely listed as inhibitors; hit rate 0.041% among 370,000;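 note: 0% = no-compound wells and -100% = no-enzyme wells; nearly all actives have a fitted effect of over 25% in size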
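20 mM phosphate pH 7.0 + 0.01% (detergent screen) or 0.0001% Triton X-100; 5.3 nM AmpC reagent; cpd preinc 15 min RT; nitrocefin (800 uM stock) to start; A480 q20 s × 4 min; Activity was normalised to no-enzyme and no-compound control wells.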
Pf growth 48h = P. falciparum growth inhibition at 48 hours (one generation); P. falciparum luciferase growth in erythrocytes, 48 h; Potency, µM (titrated, usually from 28.7 µM), without a hit: at the top dose activity change, negative = inhibition, most hits filed as inhibitors; hit rate 5.9% among 310,000; note: % is set by controls: 0 for no effect and ±100 for the full control effect
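Cell-based growth assay: transgenic P. falciparum expressing firefly luciferase, cultured in red cells within RPMI 1640 containing 0.5% w/v Albumax, 24 mM bicarbonate and gentamycin. A drop in luciferase activity indicates inhibition.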
Active calls of the source: *. Unless noted, calls come from the whole dose curve; as a rule, active = well fitted curve in the direction sought with a large enough effect; inconclusive = small, poorly fitted or top-dose-only effect, or another doubt; inactive = no such curve, though single readings can be large; an effect the other way counts as inactive or inconclusive. Potency is the fitted concentration of half-maximal effect.

`COc1ccc(N(C(=O)c2cnsn2)C(C(=O)NC2CCCCC2)c2ccncc2)cc1` (centres undefined) gave SARS PLpro yeast -1%, Sm TGR block -5%, AmpC inh no detg -10%, Pf growth 96h inconclusive, AmpC detergent 1% and Pf growth 48h -8%.
`O=C(CCSc1ccc(Br)cc1)c1ccc(O)cc1` gave SARS PLpro yeast -11%, Sm TGR block 2.5µM*, AmpC inh no detg -48%, Pf growth 96h 5%, AmpC detergent -9% and Pf growth 48h -3%.
`CC(C)c1ccc(NC(=O)C(c2ccc3c(c2)OCO3)N2CCN(C(=O)c3ccco3)CC2)cc1` (centres undefined) gave SARS PLpro yeast 2%, Sm TGR block 0%, AmpC inh no detg 80%, Pf growth 96h 23%, AmpC detergent -6% and Pf growth 48h inconclusive.
Screening O=C(NCCCN1CCN(c2ccccc2F)CC1)c1ccc2nc(N3CCCCC3)sc2c1 returned Sm TGR block -1% and AmpC detergent 3%.
Screening c1ccc2c(c1)CCCN2Cc1nnnn1C1CCCC1 returned SARS PLpro yeast 4%, Sm TGR block 6%, AmpC inh no detg -2%, AmpC detergent -14% and Pf growth 48h -8%.
`COc1cc(NC(=S)Nc2ccc(Br)cc2Cl)c(OC)cc1Cl` gave SARS PLpro yeast -3%, Sm TGR block -21%, AmpC inh no detg -41%, Pf growth 96h inconclusive, AmpC detergent -10% and Pf growth 48h inconclusive.
`O=C(C[n+]1cc(-c2ccc(F)cc2)n2c1CCC2)c1cccs1` gave SARS PLpro yeast -2%, Sm TGR block 4%, AmpC inh no detg 1%, Pf growth 96h inconclusive, AmpC detergent 3% and Pf growth 48h 8.3µM*.
`COc1ccc(C2=NN(C(=O)CSc3ncccn3)C(c3cccc(OC)c3OC)C2)cc1` (centres undefined) gave SARS PLpro yeast -7%, Sm TGR block 14%, AmpC inh no detg 44%, Pf growth 96h inconclusive, AmpC detergent 5% and Pf growth 48h inconclusive.
For CCCCN(CC)CCNC(=O)c1cc2c(-c3ccc(Cl)cc3)nn(C)c2s1 the results were SARS PLpro yeast 1%, Sm TGR block 13%, AmpC inh no detg 5%, Pf growth 96h -1%, AmpC detergent -4% and Pf growth 48h 0.33µM*.
Screening COc1cc(NC(=O)c2ccc(Br)o2)ccc1NC(=O)c1ccccc1Cl returned SARS PLpro yeast -22%, Sm TGR block -29%, AmpC inh no detg -41%, AmpC detergent -5% and Pf growth 48h 10µM*.
For C=Cc1cccc(NC(=O)c2ccc(NC(=O)c3ccco3)cc2)c1 the results were SARS PLpro yeast -1%, Sm TGR block 2%, AmpC inh no detg -10%, Pf growth 96h 1.5µM*, AmpC detergent -11% and Pf growth 48h -5%.
`CCCCN(C(=O)c1cc(S(=O)(=O)N2CCCCCC2)ccc1OC)c1c(N)n(CCC)c(=O)[nH]c1=O` gave SARS PLpro yeast 3%, Sm TGR block -7%, AmpC inh no detg -1%, Pf growth 96h -7%, AmpC detergent 0% and Pf growth 48h inconclusive.
Screening Clc1ccc(C2[C@H]3CN(CC4CCCCC4)[C@H](c4ccccc4)C34CC2(c2ccccc2)C4)cn1 (some centres undefined) returned SARS PLpro yeast -2%, Sm TGR block -15%, AmpC inh no detg -4%, Pf growth 96h inconclusive, AmpC detergent -1% and Pf growth 48h inconclusive.
For O=C(CN1C(=O)/C(=C/c2ccco2)SC1=S)Nc1ccc(O)c(C(=O)O)c1 the results were SARS PLpro yeast 1%, Sm TGR block 14µM*, AmpC inh no detg -31%, Pf growth 96h 15µM*, AmpC detergent -5% and Pf growth 48h 11%.
CCCN1CCN(c2cc3c(cc2F)c(=O)c(S(=O)(=O)c2ccc(CC)cc2)cn3CC)CC1 was read as Sm TGR block 1% and AmpC detergent 14%.
For CC(=O)SC1CC(=O)N(c2ccc(C(C)(C)C)cc2)C1=O (centres undefined) the results were SARS PLpro yeast -7%, Sm TGR block inconclusive, AmpC inh no detg 6%, Pf growth 96h 36%, AmpC detergent -7% and Pf growth 48h 24%.
For CSc1ccc(C2N=C(c3ccccc3)NO2)cc1 (centres undefined) the results were SARS PLpro yeast 6%, Sm TGR block inconclusive, AmpC inh no detg inconclusive, Pf growth 96h 371%, AmpC detergent 0% and Pf growth 48h 18%.
Screening COc1cc(C)c(Cc2cnc(N)nc2N)cc1OC returned SARS PLpro yeast 1%, Sm TGR block -1%, AmpC inh no detg -24%, Pf growth 96h 2.7µM*, AmpC detergent 1% and Pf growth 48h 3.8µM*.
Screening CC1C2CCC3C4CC=C5CC(N(C)C)CC[C@@]5(C)C4CC[C@@]32CN1C (some centres undefined) returned Pf growth 96h inconclusive and Pf growth 48h 15µM*.
CN1C(=O)C(C)(C)c2cc(S(=O)(=O)N3CCN(c4cccc(Cl)c4)CC3)ccc21 was read as SARS PLpro yeast -8%, Sm TGR block -3%, AmpC inh no detg 48%, Pf growth 96h 6%, AmpC detergent -7% and Pf growth 48h inconclusive.
CCCCSc1nnc(-c2ccc(NC(C)=O)cc2)n1C was read as SARS PLpro yeast 18%, Sm TGR block -15%, AmpC inh no detg -17%, Pf growth 96h 7.4µM*, AmpC detergent -4% and Pf growth 48h -26%.
O=C(/C=C/c1cccc(Cl)c1)c1ccc([N+](=O)[O-])o1 was read as SARS PLpro yeast 5%, Sm TGR block 0.71µM*, AmpC inh no detg -29%, Pf growth 96h inconclusive, AmpC detergent inconclusive and Pf growth 48h inconclusive.
Screening COc1cc(/C=C/C(=O)c2ccc([N+](=O)[O-])o2)ccc1O returned SARS PLpro yeast 1%, Sm TGR block 3.2µM*, AmpC inh no detg -11%, Pf growth 96h inconclusive, AmpC detergent -4% and Pf growth 48h 13µM*.
Cc1ccc(C(=O)OCc2c(C)noc2C)cc1NC(=O)c1ccco1 was read as SARS PLpro yeast 2%, Sm TGR block -7%, AmpC inh no detg -15%, Pf growth 96h 10µM*, AmpC detergent -9% and Pf growth 48h -77%.
For CC(C)CNC(=O)c1ccc2c(c1)C(=O)N(Cc1ccco1)C2=O the results were SARS PLpro yeast 2%, Sm TGR block -2%, AmpC inh no detg -24%, Pf growth 96h -18%, AmpC detergent inconclusive and Pf growth 48h -2%.
